Target: T1, USP38 (UniProt Q8NB14)
T1 sequence (whole entry): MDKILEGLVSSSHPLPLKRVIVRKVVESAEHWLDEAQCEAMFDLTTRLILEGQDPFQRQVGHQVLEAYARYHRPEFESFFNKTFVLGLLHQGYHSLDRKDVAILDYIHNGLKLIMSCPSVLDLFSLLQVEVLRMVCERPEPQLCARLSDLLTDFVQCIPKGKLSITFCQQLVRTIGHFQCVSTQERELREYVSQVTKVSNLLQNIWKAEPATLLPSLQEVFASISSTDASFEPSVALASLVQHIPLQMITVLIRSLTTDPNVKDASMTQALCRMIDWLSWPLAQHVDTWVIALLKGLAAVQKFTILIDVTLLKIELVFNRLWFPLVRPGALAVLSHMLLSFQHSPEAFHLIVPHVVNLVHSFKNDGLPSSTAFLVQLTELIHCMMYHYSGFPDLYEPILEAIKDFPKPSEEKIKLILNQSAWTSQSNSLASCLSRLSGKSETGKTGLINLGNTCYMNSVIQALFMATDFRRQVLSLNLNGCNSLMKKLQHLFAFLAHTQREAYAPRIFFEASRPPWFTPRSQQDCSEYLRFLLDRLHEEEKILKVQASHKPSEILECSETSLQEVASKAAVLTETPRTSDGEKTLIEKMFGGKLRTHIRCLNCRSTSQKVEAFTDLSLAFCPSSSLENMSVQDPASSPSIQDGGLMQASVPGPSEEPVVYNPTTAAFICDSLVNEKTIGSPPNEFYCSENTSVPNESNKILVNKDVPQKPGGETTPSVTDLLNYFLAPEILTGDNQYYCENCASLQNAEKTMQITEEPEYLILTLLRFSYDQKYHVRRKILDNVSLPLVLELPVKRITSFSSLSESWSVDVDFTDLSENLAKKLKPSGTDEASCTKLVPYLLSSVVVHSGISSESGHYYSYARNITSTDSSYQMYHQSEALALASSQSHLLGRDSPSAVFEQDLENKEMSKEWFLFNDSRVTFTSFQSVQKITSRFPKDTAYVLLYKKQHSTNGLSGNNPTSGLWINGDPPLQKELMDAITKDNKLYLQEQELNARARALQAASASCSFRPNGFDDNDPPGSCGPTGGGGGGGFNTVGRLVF
Experiment: log2 ratio of Biotin-Ahx-Ub-VS probe labelling (compound/DMSO); higher = less target engagement, active = hit call of the paper (q ≤ 0.05, log2 ratio ≤ -1)
Details: treatment time: 3 h
Method in brief: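 HEK293T lysate (495 µg per sample, in Tris/CHAPS/IGEPAL buffer with protease inhibitors) was treated in triplicate with compound over a concentration series or DMSO for 3 h, then with Biotin-Ahx-Ub-VS (0.5 µM final) for 1 h. Labelled DUBs were NeutrAvidin-enriched, digested with LysC and trypsin, and run by diaPASEF LC-MS/MS. Spectronaut label-free protein quantities were global-median-normalised. Values are average log2 ratios compound/DMSO from an unpaired t-test, using proteins with ≥2 unique peptides.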

Measured: log2 ratio of Biotin-Ahx-Ub-VS probe labelling

O=C(CCl)N[C@H]1CCCc2ccccc21
inactive: compound concentration: 0.78uM -0.147 | compound concentration: 1.56uM -0.192 | compound concentration: 3.13uM -0.169 | compound concentration: 6.25uM -0.0221 | compound concentration: 12.5uM -0.0585 | compound concentration: 25uM -0.166 | compound concentration: 50uM -0.069 | compound concentration: 100uM -0.102 | compound concentration: 200uM -0.211

— the supplement of paper PMC11732987, “Enantioselective OTUD7B fragment discovery through chemoproteomics screening and high-throughput optimisation” (Communications Chemistry, 2025)
